# DRD3 agonist – activates the human D3 dopamine receptor. actives 0.58% (n = 410,000). AID 652048. P35462. max activation, %. D3R DiscoveRx beta-arrestin cells, luminescence, 90 min; in the data active means max activation above about 30%; further: 0% is about no effect
# Target sequence (P35462 whole entry, looked up): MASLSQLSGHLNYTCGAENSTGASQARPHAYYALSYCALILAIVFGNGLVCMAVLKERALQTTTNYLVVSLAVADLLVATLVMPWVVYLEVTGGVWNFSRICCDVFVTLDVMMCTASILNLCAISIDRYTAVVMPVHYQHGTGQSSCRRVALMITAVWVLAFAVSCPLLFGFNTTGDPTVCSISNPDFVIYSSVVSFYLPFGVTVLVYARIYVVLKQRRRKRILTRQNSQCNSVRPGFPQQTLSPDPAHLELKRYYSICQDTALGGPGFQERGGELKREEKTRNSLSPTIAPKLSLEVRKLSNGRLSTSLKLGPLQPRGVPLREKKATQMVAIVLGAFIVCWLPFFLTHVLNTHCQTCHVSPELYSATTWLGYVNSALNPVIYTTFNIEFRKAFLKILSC
#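 Agonist mode: compounds and dopamine controls were applied to plated cells for 90 min at 37 degrees C after an overnight attachment at 1500 cells/well. Luminescent read-out followed 30 - 60 minutes at room temperature with DiscoveRx detection reagent.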
# D1 agonist – human D1 receptor agonism | activation, % at 2 µM | actives 1% (n = 360,000) | P21728 | HEK293 T-REx D1 cells, calcium flux, agonist mode; in the data active means activation above about 30%; further: 0% is about no effect
#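 Inducible HEK293 T-REx D1 cells, force-coupled to calcium signalling, were plated at 4000 cells/well with tetracycline and held overnight at 30 C. After no-wash calcium dye loading, compound-evoked calcium rise over 180 s flagged agonists.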
# D1 antag – blocks dopamine activation of the human D1 receptor. HEK293 TREx D1 cells, calcium flux, dopamine EC80; hits give low values. activity change, negative = inhibition, % at 10 µM. actives 3.2% (n = 360,000); in the data active means activity change below about -30%; further: on the % scale 0 is the no-effect control and ±100 the full control effect
#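 Compound effects on dopamine-evoked calcium signalling were measured in tetracycline-induced HEK293 Trex D1 cells. Dopamine at EC80 followed a 180 s compound pre-read, and fluorescence was tracked kinetically for 180 s more.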
# DRD3 antagonist – blocks the human D3 dopamine receptor. P35462. D3R cells, DiscoveRx beta-arrestin luminescence, antagonist mode; hits give low values. max response, negative = inhibition, %. actives 2.5% (n = 360,000). AID 652054; in the data active means max response below about -50%; further: on the % scale 0 is the no-effect control and ±100 the full control effect
#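 Cells plated overnight at 1500 cells/well, then exposed to library compounds with dopamine controls for 90 minutes at 37 degrees C. DiscoveRx reagent added for 30–60 minutes at room temperature; luminescence read, quantitative HTS format.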
# D1 PAM – human D1 dopamine receptor positive modulation. P21728. HEK293 TREx D1 cells, calcium flux, dopamine EC20 potentiation. potentiation, % at 10 µM. actives 0.036% (n = 360,000). AID 504651; in the data active means potentiation above about 30%; further: 0% is about no effect
# * hit, by the source's call; u = inconclusive; x = not tested or not shown. Rows were chosen to be rich in hits. Some 6% of all compounds tested hit in one or more screens of this group.
SMILES,DRD3 agonist,D1 agonist,D1 antag,DRD3 antagonist,D1 PAM
CCN1CCN(c2ncnc3ccc(Br)cc23)CC1,-1,4,-5,-66*,-3
CN1CCc2cc(O)cc3c2[C@H]1Cc1ccc(O)c(O)c1-3,-32,x,x,-84*,x
Cc1nnc2n1-c1sc(Br)cc1C(c1ccccc1Cl)=NC2,3,x,x,x,x
CCOC(=O)NC(O)C(Cl)(Cl)Cl (configuration not stated),3,x,x,x,x
COc1ccc(C(c2nnnn2-c2c(C)cccc2C)N2CCC3(CC2)C(=O)NCN3c2ccccc2)cc1 (configuration not stated),-8,x,x,-54*,x
Oc1cc2c(cc1CN1CCN(c3ccc(F)cc3)CC1)OCO2,-24,3,-13,-66*,x
NC1(c2ccccc2)CCCCC1,1,x,x,x,x
CC(C)(O)[C@@H]1[C@H]2OC(=O)[C@@H]1[C@]1(O)C[C@H]3O[C@]34C(=O)O[C@H]2[C@]14C,-2,x,x,x,x
FC(F)(F)c1ccccc1CN1CCN(Cc2ccccc2)CC1,-24,1,1,u,2
Cc1ccc(O)c(CN2CCN(c3ccccc3)CC2)c1,-6,2,-9,-80*,-3
CCOc1c(Cl)cc(CNC(C)C(O)c2ccccc2)cc1OC (configuration not stated),1,12,15,0,-1
Cc1ccccc1N1C(=O)NC(=O)/C(=C/c2ccc(N3CCOCC3)o2)C1=O,-12,14,-1,-7,-1
COC(=O)c1ccc(CN2CCN(Cc3ccccc3)CC2)cc1,-74,0,-8,-81*,-6
CN1CC(C(=O)c2ccc(F)cc2)C(c2ccc(F)cc2)C1 (configuration not stated),-13,5,1,-129*,-8
COCCCn1c(N)c(C(=O)OC(C)COC)c2nc3ccccc3nc21 (configuration not stated),4,0,-32*,46,-4
CCOc1ccccc1CN1C2CCC1CC(c1ccc(C)cc1)C2 (configuration not stated),-27,13,-41*,-70*,-7
CCOC(=O)N(c1ccccc1)P1(=S)OCCO1,3,2,-6,-52*,1
[O]=[Cd],-8,x,x,x,x
CNC(=S)N1CCn2cccc2C1c1cccnc1 (configuration not stated),-13,3,-33*,-4,2
CCCc1ccc(OCC(=O)Nc2ccc(Cl)cc2C(=O)c2ccccc2)cc1,9,2,-4,x,5
CN(C)C(=O)Oc1ccc(OCc2nc3ccccc3[nH]2)cc1,-4,16,-48*,-11,-8
CCOC(=O)C1(CCOc2ccccc2)CCN(Cc2ccc(C)s2)CC1,-16,5,7,-50*,-3
COc1cc(C[C@@H](C)N)c(OC)cc1C,-14,x,x,x,x
Nc1ccc(CCN2CCN(c3cccc(C(F)(F)F)c3)CC2)cc1,-64,x,x,-109*,x
CCC(OC(C)=O)C(CC(C)NC)(c1ccccc1)c1ccccc1 (configuration not stated),-13,x,x,x,x
SMILES,DRD3 agonist,D1 agonist,D1 antag,DRD3 antagonist,D1 PAM
Cc1cc(C)cc(-n2c(/C=C/c3cccc(F)c3)nc3ccccc3c2=O)c1,4,-3,6,x,0
C=C1C2C[C@H](O)C(C)(C)[C@@]2(O)[C@H](O)C[C@]23C[C@@](C)(O)[C@H](CC[C@H]12)[C@H]3OC(C)=O (some centres not stated),-11,0,-34*,6,-3
CN(C)CCc1c[nH]c2ccccc12,-13,x,x,x,x
CCC(C)OC(=O)c1c(N)n(Cc2cccs2)c2nc3ccccc3nc12 (configuration not stated),-3,2,1,-12,-3
COC(=O)N(c1ccccc1)P1(=S)OCCO1,0,0,2,-5,2
O=c1[nH]c(=S)n(-c2ccc(Br)cc2)c(O)c1C=Nc1ccc(N2CCOCC2)cc1,7,28,1,-21,5
Nc1cc(N2CCNCC2)c([N+](=O)[O-])cc1Cl,-2,3,-42*,-12,-15
